# Test results from PubChem BioAssay AID376 (PDSP, 2006).
# Screen size: about 2,000 compounds; about 250 (12%) were called active. No stated cut-off is given here; in the data, active means hERG blockade below about -20% or above about 20%; inactive means in between. This excerpt belongs to a sample that is enriched for actives.
# Target: Voltage-gated inwardly rectifying potassium channel KCNH2 (Homo sapiens) (UniProt Q12809)
# Experiment: KCNH2 potassium channel function modulators, cell-based (AID 376);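 further: 0% = buffer alone and 100% = reference blocker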
# Settings: hERG-expressing cells, channel activity single-concentration screen; concentration not given here
# Sequence of Voltage-gated inwardly rectifying potassium channel KCNH2 (Homo sapiens) (Q12809 whole entry, looked up): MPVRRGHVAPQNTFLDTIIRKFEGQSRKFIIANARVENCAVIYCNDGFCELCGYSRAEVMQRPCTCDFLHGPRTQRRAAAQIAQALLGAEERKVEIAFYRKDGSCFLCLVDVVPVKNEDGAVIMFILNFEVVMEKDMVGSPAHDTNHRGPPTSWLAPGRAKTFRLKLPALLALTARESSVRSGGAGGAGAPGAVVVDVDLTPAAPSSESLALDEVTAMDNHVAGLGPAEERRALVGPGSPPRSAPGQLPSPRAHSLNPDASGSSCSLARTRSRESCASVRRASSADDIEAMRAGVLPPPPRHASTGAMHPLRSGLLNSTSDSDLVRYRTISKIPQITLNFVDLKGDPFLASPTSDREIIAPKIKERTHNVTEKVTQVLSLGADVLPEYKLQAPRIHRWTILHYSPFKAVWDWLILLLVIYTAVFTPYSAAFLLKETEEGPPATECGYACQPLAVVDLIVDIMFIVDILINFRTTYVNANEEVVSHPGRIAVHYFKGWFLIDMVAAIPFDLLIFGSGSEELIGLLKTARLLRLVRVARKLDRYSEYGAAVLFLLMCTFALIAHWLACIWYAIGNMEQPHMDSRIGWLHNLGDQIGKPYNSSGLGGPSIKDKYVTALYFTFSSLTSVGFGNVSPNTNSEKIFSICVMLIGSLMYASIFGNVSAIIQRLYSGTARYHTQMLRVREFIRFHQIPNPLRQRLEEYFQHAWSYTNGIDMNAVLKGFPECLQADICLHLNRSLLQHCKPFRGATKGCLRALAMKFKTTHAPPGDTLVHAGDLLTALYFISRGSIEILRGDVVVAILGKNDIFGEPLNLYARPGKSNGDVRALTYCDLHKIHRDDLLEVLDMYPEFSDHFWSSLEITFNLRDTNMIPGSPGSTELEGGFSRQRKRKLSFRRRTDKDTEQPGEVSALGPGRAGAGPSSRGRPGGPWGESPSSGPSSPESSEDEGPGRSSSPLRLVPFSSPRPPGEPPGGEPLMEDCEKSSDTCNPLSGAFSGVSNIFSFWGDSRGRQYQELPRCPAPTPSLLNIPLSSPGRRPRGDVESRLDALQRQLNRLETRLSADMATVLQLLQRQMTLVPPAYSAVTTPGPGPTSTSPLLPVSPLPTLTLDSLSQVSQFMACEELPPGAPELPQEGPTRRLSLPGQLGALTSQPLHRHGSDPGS
row,Compound,hERG blockade
1,CC(CCCC1SCC2NC(=O)NC21)C(=O)O (stereo not drawn),6.78% (inactive)
2,COc1cc2c(cc1O)C(c1cc(O)c(O)c(OC)c1)C(O)(C(=O)O)C(CO)C2O (stereo not drawn),-2.14% (inactive)
3,CC(=O)OC1CCC2(C)C(=CCC3C2CCC2(C)C(C(C)C(=O)O)CCC32)C1 (stereo not drawn),-4.67% (inactive)
4,CCC1(O)C(=O)OCc2c1cc1n(c2=O)Cc2cc3c(CN(C)C)c(O)ccc3nc2-1 (stereo not drawn),21.4% (active)
5,CC(C)(CO)N1CCN(C(=S)Nc2ccccc2)CC1,0.768% (inactive)
6,O=C(CON1C(=O)c2ccccc2C1=O)c1ccccc1,13.2% (inactive)
7,CN(C)Cc1cc(C(F)(F)F)ccc1C(O)(c1ccccc1)c1ccccc1,21.7% (active)
8,O=C=Nc1ccc(Cc2ccc(N=C=O)cc2)cc1 (tested in a mixture with another compound),20% (active)
9,O=S(=O)(O)c1ccc(N=Nc2ccccc2)cc1,-15.7% (inactive)
10,CC(=NNc1ccc2ccccc2n1)c1ccccc1O,8.91% (inactive)
11,c1ccc2sc(SCSc3nc4ccccc4s3)nc2c1,-7.22% (inactive)
12,CC(C)C(Sc1nc(N)nc2nc[nH]c12)C(=O)O (stereo not drawn),1.36% (inactive)
13,Nc1ccc(S(=O)(=O)NCCS(=O)(=O)O)cc1,-20.3% (active)
14,O=C(O)CC1(CC(=O)O)Nc2ccccc2SC1=O,-18.2% (inactive)
15,CN(C)C1C(=O)C(C(=O)NCN2CCCC2)=C(O)C2(O)C(=O)C3=C(O)c4c(O)cccc4C(C)(O)C3CC12 (stereo not drawn),5.47% (inactive)
16,Cc1ccc(S(=O)(=O)N=Nc2c(O)[nH]c3cc(O)c(C(=O)O)cc23)cc1,-2.22% (inactive)
17,CC12CCC3c4ccc(O)cc4CCC3C1CC(=NO)C2O (stereo not drawn),-10.7% (inactive)
18,CC(=O)C(C(c1ccccc1)N1CCOCC1)N1CCOCC1 (stereo not drawn),-3.85% (inactive)
19,O=C(O)C1C2OC(C(Br)C2Br)C1C(=O)O (stereo not drawn),-2.82% (inactive)
20,N=C(N)SCc1cccc(-c2nc3ccccc3c(=O)o2)c1,-5.77% (inactive)
21,O=S(=O)(O)CCCc1cccc2ccccc12,-12.8% (inactive)
22,Cc1cc(N)c2cc(OCCOc3ccc4nc(C)cc(N)c4c3)ccc2n1,38.9% (active)
23,O=[N+]([O-])c1ccc2c(c1)c(S(=O)(=O)O)cc1nonc12,-6.88% (inactive)
24,O=C(O)c1c(-c2nccc3ccccc23)[nH]c(-c2ccccc2)c1S(=O)(=O)O,-1.08% (inactive)
25,O=C(O)c1nc(-c2ccccc2)[nH]c1C(=O)O,4.21% (inactive)
26,Cc1onc(-c2c(F)cccc2Cl)c1C(=O)NC1C(=O)N2C1SC(C)(C)C2C(=O)O (stereo not drawn),8.23% (inactive)

row,Compound,hERG blockade
1,O=C(O)c1ccccc1-c1ccccc1C(=O)Nc1ccc2c(c1)Cc1cc(F)ccc1-2,-4.28% (inactive)
2,Nc1ccc(S(=O)(=O)Nc2cnc3ccccc3n2)cc1,8% (inactive)
3,Cc1ccc(N=Nc2c(O)c3ccccc3[nH]c2=O)c(S(=O)(=O)N(C)C)c1,7.5% (inactive)
4,Cn1c(=O)c2c(nc(Cc3ccccc3)n2CC(=O)O)n(C)c1=O,11.6% (inactive)
5,NC(=O)C(=Cc1ccncc1)c1cccc2ccccc12,-12.9% (inactive)
6,CCOc1ccccc1C=C(C#N)C(N)=O,-12.6% (inactive)
7,Cc1cc(=O)[nH]c(N=C(N)Nc2ccc(Cl)cc2)n1,-17.7% (inactive)
8,CC(=NO)c1cccc[n+]1Cc1ccccc1,-12.2% (inactive)
9,Cc1ccc2c(c1)NC(c1ccc(C(=O)O)cc1)c1cccn1-2 (stereo not drawn),-13.1% (inactive)
10,CN1CCN(CN2C(=O)C3C4C=CC(C3C2=O)C2C3C(=O)N(CN5CCN(C)CC5)C(=O)C3C42)CC1 (stereo not drawn),2.12% (inactive)
11,COc1ccc(C(Nc2ncccn2)c2cc3c(cc2O)OCO3)cc1 (stereo not drawn),-20.2% (active)
12,NC(=S)NN=Cc1c[nH]c2ccccc12,9.72% (inactive)
13,NS(=O)(=O)c1ccc(NCc2cnc3ccccc3c2)cc1,-4.82% (inactive)
14,Cc1nc(CN2CCCCC2)c(O)c(=O)[nH]1,-28.2% (active)
15,O=C(O)C1CCN(Cc2oc(CO)cc(=O)c2O)C1 (stereo not drawn),3.01% (inactive)
16,CC(NC(=O)C1(N)CCCC1)C(=O)O (stereo not drawn),-5.06% (inactive)
17,O=C(O)c1ccc(C(=O)c2ccccc2C(=O)O)cc1C(=O)O,1.52% (inactive)
18,c1ccc(-c2cnc(-c3ccc(-c4ncc(-c5ccccc5)o4)cc3)o2)cc1,-6.76% (inactive)
19,NC(CSCc1ccccc1)C(=O)O (stereo not drawn),-2.53% (inactive)
20,O=C(O)c1cc(-c2ccc(-c3ccccc3)cc2)nc2cc3ccccc3cc12,12.2% (inactive)
21,N#CC(=NCCO)C1=C(O)c2ccccc2C1=O,-3.02% (inactive)
22,CC(C)Cn1cnc2c(SCc3ccccn3)nc(N)nc21,-2.95% (inactive)
23,O=C(O)c1cccc2cccc(-c3cccc4cccc(C(=O)O)c34)c12,-6.19% (inactive)
24,N=C(N)SCC(=O)O,11% (inactive)
25,O=C(O)CCCc1ccc2ccc3ccccc3c2c1,8.7% (inactive)
26,Clc1ccc(CSc2ncnc3c2ncn3C2CCCCO2)cc1 (stereo not drawn),24.5% (active)

row,Compound,hERG blockade
1,COc1ccc2c3c([nH]c2c1)C1CC2C(CC(O)C(OC)C2C(=O)O)CN1CC3 (stereo not drawn),5.28% (inactive)
2,O=C(O)c1cccc(N=Nc2c(S(=O)(=O)O)ccc3c2C(=O)c2ccccc2C3=O)c1O,6.27% (inactive)
3,NCC1OC(n2cnc3c(=O)[nH]c(N)nc32)C(O)C1O (stereo not drawn),5.66% (inactive)
4,OCC1OC(O)C(N=Cc2ccc3c(c2)OCO3)C(O)C1O (stereo not drawn),-14.8% (inactive)
5,CC(CCC(=O)O)C1CCC2C3C(O)CC4CC(O)CCC4(C)C3CC(O)C12C (stereo not drawn),5.61% (inactive)
6,Cc1ccc(C(C#N)=Cc2cccc([N+](=O)[O-])c2)cc1,11.7% (inactive)
7,CC1CCN(CC(=O)N2c3ccccc3Sc3cc4ccccc4cc32)CC1,14% (inactive)
8,c1ccc(SCCc2ccncc2)cc1,5.61% (inactive)
9,CCC(CN(C)C)C(=O)c1ccco1 (stereo not drawn),5.17% (inactive)
10,COc1ccc2cc(C(=O)CCC(=O)O)ccc2c1,-0.161% (inactive)
11,[N-]=[N+]=NC1C(O)C(CO)OC1n1cnc2c(N)ncnc21 (stereo not drawn),-1.39% (inactive)
12,Cc1c(S(=O)(=O)O)ccc(N=Nc2c(O)c(C(=O)O)cc3ccccc23)c1Cl,2.42% (inactive)
13,O=C(O)CCSCc1ccccc1,-0.0927% (inactive)
14,CC(=N[O-])C(C)=N[O-].CC(=N[O-])C(C)=N[O-].C[CH-]C(C)O.[Co].c1ccncc1,-3.56% (inactive)
15,O=C1c2ccccc2C(=O)c2c(NC3CCCCC3)ccc(Nc3ccc(S(=O)(=O)O)cc3)c21,16.1% (inactive)
16,c1ccc(CCc2cccnc2)nc1,5.71% (inactive)
17,O=C(Oc1ccc2c(c1)CN(Cc1ccccc1)CO2)c1ccccc1,13% (inactive)
18,CN1C2CCC1CC(OC(c1ccccc1)c1ccccc1)C2 (stereo not drawn),44.2% (active)
19,COc1cccc2c1C(=N)c1c(O)c3c(c(O)c1C2=O)CC(O)(C(C)=O)CC3OC1CC(N)C(O)C(C)O1 (stereo not drawn),32.2% (active)
20,Cc1ccc(S(=O)(=O)Oc2cc(N)c3c(n2)CCC3)cc1,-21.4% (active)
21,C(=NNc1ccccn1)c1cccnc1,20.3% (active)
22,CC(C)(C)C1CCC2(CC1)CCN(CCCN1CCOCC1)CC2,36.7% (active)
23,CS(=O)(=O)N(CC(=O)O)Cc1ccccc1,12.2% (inactive)
24,COC(NC(N)=O)C(=O)O (stereo not drawn),6.05% (inactive)
25,C[N+](C)([O-])Cc1cc(-c2ccccc2)ccc1O,-15.8% (inactive)
26,CC(=O)C=NCC(=O)O,-0.567% (inactive)

row,Compound,hERG blockade
1,O=C(O)CCC(=O)c1ccc2sc3ccccc3c2c1,-5.18% (inactive)
2,Nc1ccc(S(=O)(=O)NCc2nccs2)cc1,17.3% (inactive)
3,O=C(O)C(CCc1ccccc1)N1C(=O)c2ccccc2C1=O (stereo not drawn),0.137% (inactive)
4,NC(N)=Nc1ccc(-c2ccc(N=C(N)N)cc2)cc1,-0.0188% (inactive)
5,Cc1cccc(C(=O)O)c1CC1NCCC2c3ccccc3NC12 (stereo not drawn),32.1% (active)
6,O=C(O)CCC(=O)c1ccc[nH]1,1.12% (inactive)
7,OC(CC1CCCCN1)c1ccc2c(c1)oc1ccccc12 (stereo not drawn),4.42% (inactive)
8,Nc1nc(N)c(CCCCc2ccccc2)c(N)n1,26.6% (active)
9,c1cc(CNCCN2CCNCC2)ccn1,-17.5% (inactive)
10,CCN(CC)CC[n+]1ccc2c(C)c3[nH]c4ccccc4c3c(C)c2c1,36.7% (active)
11,C=C(C)COc1ccc2c(c1)CCC1C2CCC2(C)C(=O)C(=NO)CC12 (stereo not drawn),0.877% (inactive)
12,C[N+](C)(C)c1ncnc2c1ncn2C1CC(O)C(CO)O1 (stereo not drawn),-5.95% (inactive)
13,CC1Oc2ccc(C(=O)CC(C(=O)O)c3ccc4c(c3)OCO4)cc2O1 (stereo not drawn),-27.6% (active)
14,CNCC(Cl)=NS(=O)(=O)c1ccc(C)cc1,2.08% (inactive)
15,CC1=CC(C)(C)Nc2ccc(CSc3ccccc3)cc21,0.516% (inactive)
16,COc1cccc2c1C(CO)N1C(C#N)C3CC(C(=O)O)C(C1C2)N3C (stereo not drawn),-24.5% (active)
17,c1ccc(-c2nnn(CCN3CCCCC3)n2)cc1,-7.12% (inactive)
18,O=C(CC(C(=O)O)N1CCOCC1)c1ccccc1 (stereo not drawn),7.79% (inactive)
19,CC1(C)C2CCC1(CC(=O)O)C(Cl)C2 (stereo not drawn),-22.5% (active)
20,Cc1cn(C2CC(N=[N+]=[N-])C(CO)O2)c(=O)[nH]c1=O (stereo not drawn),9.12% (inactive)
21,Cc1ncc(CSC(=N)N)n1Cc1ccccc1,-16.6% (inactive)
22,NS(=O)(=O)c1ccc(N=Nc2c(O)c(C(=O)O)cc3ccccc23)cc1,22.9% (active)
23,Oc1ccc(CNCc2ccccc2)c2cccnc12,7.55% (inactive)
24,COc1ccc(C(=O)NN=C2C(=O)c3c(C)cc(C)cc3CC2(C)C)cc1,8.71% (inactive)
25,ClC(Cl)(Cl)C(N1CCN(c2ccccc2)CC1)N1CCN(c2ccccc2)CC1,3.84% (inactive)
